Only a selection was taken, and hits are over-represented in it overall.
Pf Dd2 growth: blocks in vitro growth of P. falciparum Dd2. Potency, µM (highest dose often 28.9 µM), without a hit: at the top dose activity, negative = inhibition, actives largely listed as inhibitors. P. falciparum Dd2 growth, SYBR Green, 72 h. 120,000 compounds, 4.3% hits. AID 1347417; active = well fitted inhibition curve with a large enough effect;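 note: plate controls were DMSO vehicle for no effect and reference drug for full effect; nearly all actives have a fitted effect of over 65% in size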
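Readout: SYBR Green fluorescence, 485 nm excitation, 535 nm emission, after ~16 h lysis at 37C. Before that, Dd2-infected red cells (2.5% hematocrit) grew 72 h with compound, 29 uM top final concentration.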
Active calls of the source: *; i = inactive; [ ] = dose if it differs, or a comment. Potency is the fitted concentration of half-maximal effect.

SMILES | Pf Dd2 growth
CNC(=O)[C@H]1C[C@H](Oc2ccccc2)CN1Cc1scnc1C | -18%
COc1ccc(OC)c([S+](=O)([O-])c2nnn3c2nc(N2CCOCC2)c2ccccc23)c1 | -21%
Cc1c(C(=O)N(Cc2ccccc2F)C2CCS(=O)(=O)C2)oc2ccccc12 (stereo not drawn) | -20%
Cc1ccc(N2CCn3c2nc2c3c(=O)n(CCCc3ccccc3)c(=O)n2C)cc1 | 28%
Cc1cc(C)cc(NC(=O)CN(C)S(=O)(=O)c2ccc3[nH]c4c(c3c2)CCCC4)c1 | 19%
CCC(=O)NCC1c2cc(OC)c(OC)cc2CCN1C(=O)Nc1ccccc1 (stereo not drawn) | -5%
Cc1cccc(NC(=O)N2CCC(CN3CCOCC3)CC2)c1C | 14%[0.594 µM]
COc1ccc(CC(=O)NC(C)C(=O)N2CCN(c3ccccn3)CC2)cc1 (stereo not drawn) | i
CCn1cc(CN(C)C(=O)C2N(C(C)C)C(=O)C23CCCC3)c(C)n1 (stereo not drawn) | 8%
COc1ccc(OC)c(CCNC(=O)c2ccc3c(c2)N(Cc2ccccc2)CCS3)c1 | -21%
O=C(C1CCCC1)N1CCC(c2noc(COCC3CC3)n2)CC1 | -8%
CNC(=O)CCC[C@@H]1[C@H]2CCCN3CCC[C@@H](CN1C(=O)CC(C)C)[C@@H]23 | -7%
COC[C@@H]1CN(C(=O)c2ncccc2C)C[C@H]1C(N)=O | 2%
Cc1ccc(NS(=O)(=O)c2ccc3c(c2)NC(=O)CCS3)cc1C | 10µM*
O=C(NCc1cccnc1Oc1ccc(F)c(F)c1)C1(Cn2cccn2)CC1 | 0%
O=C(NCc1nnc2n1C(C(=O)N1CCN(c3ncccn3)CC1)CC2)C1CC1 (stereo not drawn) | 25%
CCN(Cc1ccccc1)C(=O)CCc1c(C)nc2c(c(C)nn2-c2ccc(C)c(C)c2)c1C | -12%
Cc1noc(C)c1C(=O)N[C@H]1[C@H](O)[C@H](O)C[C@@H]1c1cccnc1 | 1%[44.1 µM]
O=C(c1cnco1)N1C[C@@H](COc2cccnc2)[C@H](c2ccccn2)C1 | i
c1ccc(-c2cnc3n2C[C@H](CNCc2nccs2)OC3)cc1 | i
Cc1[nH]cnc1CN1CCNc2cc(Nc3ccccc3)ncc2C1 | 8%[44.1 µM]
Cc1nc2cccnc2n1CC1CCCN(S(=O)(=O)c2cccc(Br)c2)C1 (stereo not drawn) | 6.3µM*
CCCc1nnc(NC(=O)C2c3ccccc3C(=O)N(CCOC)C23CCCCC3)s1 (stereo not drawn) | 10µM*
CCOC(=O)c1c(NC(=O)c2cc3ccccc3c(=O)o2)sc2c1CCC(C(C)(C)C)C2 (stereo not drawn) | 28%
CN(C)C[C@@H]1CN(c2ccncn2)C[C@H]1NS(=O)(=O)Cc1cccc(F)c1 | i
SMILES | Pf Dd2 growth
COc1ccccc1-c1nc(C2CC(=O)N(C3CCCCC3)C2)no1 (stereo not drawn) | i
Cn1ncc2c(C(=O)N3CCOCC3)cc(C(C)(C)C)nc21 | 15%[44.1 µM]
COc1cc(C2c3c(-c4ccc(C)cc4)n[nH]c3C(=O)N2c2ccc(F)cc2)ccc1O (stereo not drawn) | i
COc1ccc(C(=O)Nc2ccc(-c3noc([C@@H]4CCCN4Cc4ccccc4C)n3)cn2)cc1 | -20%
CCN(CC)c1ccc2cc(-c3nnc(-c4cccc(Cl)c4)o3)c(=O)oc2c1 | -2%
COc1ccc(-c2noc(CC3CCN(C(=O)CCc4ccccc4)CC3)n2)cc1 | 11µM*
CCC1c2nccn2CCCN1C(=O)COC (stereo not drawn) | 29%
COc1cccc(CN2C(=O)C3(SCC(=O)N3c3ccc(C(C)C)cc3)c3ccccc32)c1 (stereo not drawn) | -22%
CC(C)(C)c1ccc(-c2nc(SCCCOc3ccccc3)n3[nH]c(=O)cc3n2)cc1 | 10µM*
CCOC(=O)c1cnc2c(ccc3ccccc32)c1Nc1ccccc1OCC | 30%
CC1=C[C@@H](CO)[C@H](C(C)C)C[C@H]1Cc1nnc(-c2ccncc2)o1 | i
O=C(NCc1cccc(F)c1)c1ccc2nccn2c1 | -12%[44.1 µM]
COc1ccc(-n2nc3n(c2=O)CCN(Cc2ccc(NC(C)=O)cc2)C3)cc1 | -17%
Cc1sc2cc(C(=O)NC(C)C)[nH]c2c1CN1CCCCC1 | i
COc1cccc(N2CCN(S(=O)(=O)c3cc(-c4cc(C)no4)ccc3C)CC2)c1 | i
CC/C=C\CCc1c(-c2ccccc2)ncn1CCN1CCN(C)CC1 | 4.5µM*
CCN(CC)CCCNc1oc(/C=C/c2ccc(OC)c(OC)c2)nc1C#N | 2.5µM*
Cc1ccc(-n2nc(C)c3c(C(=O)O)cc(C)nc32)cc1 | 5%
COc1ccc(Cl)cc1NC(=O)Cn1ccn2nc(-c3ccccc3)c(CO)c2c1=O | i
CCc1cc(N2CCCC(C(=O)c3sccc3C)C2)ncn1 (stereo not drawn) | i
Cc1ncc2c(n1)C[C@@H]1CC[C@H]2N1C(=O)C1CCC1 | 0%
O=C(CSc1nc2c([nH]c3ccccc32)c(=O)n1-c1ccc(Cl)cc1)N1CCc2ccccc21 | 61%
O=C(NCc1ccc(F)cc1)c1nc(-c2ccc(Cl)cc2)c2ccccn12 | 10µM*
CCOc1ccc(CNC(=O)CCCn2nc(C)c3sc4ccccc4c3c2=O)cc1 | -18%
COc1ccc(-c2cc(N3CCC(NC(=O)c4ccc(Br)cc4)C3)n[nH]2)cc1 (stereo not drawn) | -22%
SMILES | Pf Dd2 growth
Cc1ccc(C2(O)CCN(C(=O)CCC3NC(=O)NC3=O)CC2)nc1 (stereo not drawn) | 12%
Cc1cn2nc(-c3nc(C4CCCN(C(=O)c5sccc5C)C4)no3)cc2c(=O)[nH]1 (stereo not drawn) | 4.5µM*
CCOc1ccc(CCNC(=O)c2nn(-c3ccc(OC)c(Cl)c3)c(=O)c3c2c2ccccc2n3C)cc1OCC | 2.8µM*
CCN1C(=O)c2ccccc2Sc2ccc(NC(=O)Nc3cc(C)cc(C)c3)cc21 | -11%
COc1ccc(-c2noc(-c3cccn3CC(=O)Nc3cccc(C)c3)n2)cc1F | -5%
CC1=C(C(N)=O)C(c2cccc(O)c2)n2ncnc2N1 (stereo not drawn) | i
O=C(NCCCN1CCCc2ccccc21)c1cccnc1N1CC2CC(C1)[C@H]1CCCC(=O)N1C2 (stereo partly drawn) | i
O=[S+]1([O-])NC2(CCN(Cc3ccncc3)C2)CNc2ccccc21 (stereo not drawn) | 5%
O=C(Nc1ccc(F)cc1)c1ccc2c(c1)OCCN(CCC(F)(F)F)C2 | i
Cc1ccc(S(=O)(=O)c2c(Nc3ccccc3)sc(C(=O)c3ccc4c(c3)OCO4)c2N)cc1 | 13µM*
Cc1ccc(CC(=O)N2CCC(c3n[nH]c(=O)n3-c3ccccc3)CC2)cc1 | i
COc1ccc(CNc2nc3ccccc3c3nc(-c4ccccc4)nn23)cc1 | i
Cc1ccc(C)c(NC(=O)N2CCC(n3cnnc3C3CC3)C2)c1 (stereo not drawn) | 14%
COc1ccc(CN2C(=O)C(NC(=O)c3ccccc3OC)(C(F)(F)F)N=C2c2ccccc2)cc1 (stereo not drawn) | i
CCOC(=O)C1CCCN(C(=O)C2CC(c3ccc(CC)cc3)CN(C(=O)c3ccoc3)C2)C1 (stereo not drawn) | 1.1µM*
COc1cc2ncnc(N3CC4CCC(C3)N4CC(F)(F)F)c2cc1OC | -24%
O=C(Cc1cccc(C(F)(F)F)c1)N1CCCc2ncc(C(=O)N3CCC[C@@H]3c3ccc(F)cc3)cc21 | -4%
COc1cccc(C(=O)NCC2(COc3ccc(S(C)(=O)=O)cc3)C[C@@H](O)[C@@H](O)C2)c1 (stereo partly drawn) | -11%
